Conditions in all cases: concentration: 1 μM, replicates: in singlicate; n = 1
For experiment [1], the system named is GRK1.
For experiment [2], the system named is T1, GRK2.
T1 construct: gene ADRBK1

Experiment [3] has as its system T2, GRK3.
T2 construct: gene ADRBK2

The subject of experiment [4] is GRK4.
Experiment [5] has as its system GRK7.
For experiment [6], the system named is GSK3A.
Experiment [7] has as its system GSK3B.
For experiment [8], the system named is T3, HASPIN.
T3 construct: gene GSG2

For experiment [9], the system named is HCK.
Experiment [10] relates to HIPK1.
Experiment [11] concerns HIPK2.
For experiment [12], the system named is HIPK3.
Experiment [13] deals with HIPK4.
Experiment [14] concerns HPK1.
Experiment [15] relates to HUNK.
Experiment [16] relates to ICK.
Experiment [17] relates to IGF1R.
The subject of experiment [18] is T4, IKK-alpha.
T4 construct: gene CHUK

Experiment [19] relates to T5, IKK-beta.
T5 construct: gene IKBKB

In experiment [20] the test system is T6, IKK-epsilon.
T6 construct: gene IKBKE

Each structure is given as a SMILES string.

This note sets out measurements from publication PMC5540273 (PLoS ONE, 2017).
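Note: KINOMEscan kinase panel screen.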

Take `CSc1nn2c(=O)cc(N3CCOCC3)nc2n1Cc1cccc(Cl)c1Cl` [GSK2347225]: the “%Inh” value was determined as 20% in experiment [1]; 0% in experiment [2]; 0% in experiment [3]; 17% in experiment [4]; 0% in experiment [5]; 16% in experiment [6]. The “%Inh” value came to 8% in experiment [7]; 0% in [8]; 0% in experiment [9]; 11% in experiment [10]; 0% in experiment [11]; 17% in [12]. Also, the “%Inh” value was found to be 2% in [13]; 25% in experiment [14]; 25% in experiment [15]; 0% in experiment [16]; 0% in experiment [17]; 0% in [18]. For the same compound, the figures for the “%Inh” value in experiment [19] and in experiment [20] were 0% and 28%, respectively.
Turning to `Cn1ccc2ncnc(Oc3ccc(NC(=O)Nc4cccnc4)c(Cl)c3)c21`, the “%Inh” value in [1] is 13%; in experiment [2] it was 0%; in [3], 0%; in experiment [4] it was 1%; in experiment [5], 14%; in experiment [6] it was 0%. Also, the “%Inh” value in [7] came out at 3%; in experiment [8], 0%; in [9] it was 8%; in experiment [10] it was 13%; in experiment [11], 4%; in [12], 0%. Besides, the “%Inh” value in experiment [13] is 6%; in experiment [14] it was 11%; in [15] it was 24%; in [16], 0%; in [17] it was 16%; in experiment [18], 13%. The “%Inh” value in experiment [19] came out at 10%; in experiment [20], 0%.
Regarding `Cc1cccc(-c2nc(Nc3ccc4[nH]nnc4c3)c3ccccc3n2)n1` [GW867587], the “%Inh” value in [1] is recorded as 3%; in [2], 0%; in experiment [3] it was 24%; in experiment [4], 0%; in experiment [5], 0%; in experiment [6], 0%. Also, the “%Inh” value in experiment [7] is given as 0%; in [8], 0%; in [9], 10%; in [10], 0%; in [11], 0%; in [12], 0%. In addition, the “%Inh” value in experiment [13] was determined as 0%; in experiment [14], 0%; in experiment [15], 37%; in [16], 0%; in experiment [17] it was 0%; in experiment [18], 0%. In addition, the “%Inh” value in experiment [19] and in experiment [20] was 0% in each case.
Consider `FC(F)(F)c1ccc(-c2nn3ncccc3c2-c2ccnc(Nc3cccc(C(F)(F)F)c3)n2)cc1` [GW828205], for which the “%Inh” value in experiment [1] worked out at 11%; in [2], 0%; in experiment [3], 0%; in experiment [4] it was 25%; in experiment [5] it was 0%; in experiment [6] it was 1%. Further, the “%Inh” value in experiment [7] was 10%; in [8], 0%; in experiment [9] it was 10%; in experiment [10], 39%; in experiment [11] it was 0%; in experiment [12] it was 0%. The “%Inh” value was determined as 11% in [13]; 0% in [14]; 32% in experiment [15]; 0% in experiment [16]; 3% in experiment [17]; 0% in experiment [18]. Moreover, the “%Inh” value in experiment [19] and in [20] was 0% each time.
Regarding `Clc1cccc(-c2nc(Nc3ccncc3)c3ccccc3n2)c1` [GW873004], the “%Inh” value is recorded as 10% in [1]; 0% in experiment [2]; 0% in experiment [3]; 0% in [4]; 0% in experiment [5]; 0% in [6]. The “%Inh” value was 0% in experiment [7]; 50% in experiment [8]; 26% in experiment [9]; 43% in experiment [10]; 25% in experiment [11]; 2% in [12]. In addition, the “%Inh” value in [13] stood at 22%; in [14] it was 0%; in experiment [15], 53%; in experiment [16] it was 0%; in experiment [17] it was 0%; in experiment [18], 0%. Moreover, the “%Inh” value in experiment [19] and in experiment [20] was 0% in each case.
